These results are taken from PubChem BioAssay.

The target in assay [1] is 6-phosphogluconate dehydrogenase, decarboxylating (Homo sapiens) (UniProt P52209). Kind of assay: 6PGD enzyme inhibitors, primary screen, biochemical, human, recombinant enzyme, NADPH absorbance (AID 1159550;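 active = at least 20% inhibition of 6-phosphogluconate dehydrogenase activity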). The settings on record: recombinant 6PGD, NADPH absorbance 341 nm; at 10 µM; stronger effect = higher value.
A short description of assay [2]: differential killing of epithelial or mesenchymal cells, primary screen, imaging, PC-3E GFP, TEM4-18 mCherry, co-culture (AID 1345086;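 active = compounds killing one labelled cell type while sparing the other, by normalised counts and ratio limits, not self-fluorescent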;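 for all read-outs here: cells exposed to compound for 72 h before imaging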;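 for red/green cell ratio (normalised): normalised mesenchymal count divided by normalised epithelial count so high means epithelial killing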). The settings on record: imaging cell counts, at 1 µM; for red/green cell ratio (normalised): actives lie on both sides.
Assay [3] addresses Mitogen-activated protein kinase 7 (Homo sapiens) (UniProt Q13164). As to the kind of experiment: ERK5 transactivation activators in reporter cells, primary screen, cell-based, HTS (AID 1508626;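 active = luciferase signal above three times the same-plate solvent-only control wells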;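 note: luciferase driven by Gal4-ERK5 fusion binding five Gal4 sites before minimal TATA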). The settings on record: HeLa Gal4-ERK5 transactivation, 18 h, at 5 µM, stronger effect = higher value.
Assay [4] is described as follows: polyglutamine-triggered caspase-3 activation inhibitors, cell-based (AID 1583). The settings on record: polyglutamine-induced caspase-3 activation, cell assay; stronger effect = higher value;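 tested at 10 µM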.
Assay [5] is described as follows: suppressors of polyQ aggregation in yeast, 75Q-TubU reporter (AID 1593). The settings on record: Yeast 75Q polyglutamine aggregation reporter.
Assay [6] in a line: rescue of polyQ-huntingtin neuronal dysfunction in worms, whole organism, C. elegans mechanosensory neurons, N-terminal huntingtin (AID 1599). The settings on record: touch response, stronger effect = higher value.
The nature of assay [7]: inhibitors of mitochondrial cytochrome c release, biochemical, purified mitochondria (AID 1603).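 Note: mouse liver mitochondria challenged with calcium chloride; signal normalized to the plate average as 100%.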 The settings on record: stronger effect = lower value.
A short description of assay [8]: inhibitors of polyQ protein aggregation (AID 1604). The settings on record: polyglutamine-induced protein aggregation inhibition assay; stronger effect = higher value; tested at 2.5 µM.
Assay [9] in a line: enhancers of glutamate uptake in motor neurons, MN-1 cell line (AID 1612).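 Note: tested at 1 µM final; 0% = mean of DMSO vehicle wells on each plate; positive means more glutamate uptake than control and negative means less.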 The settings on record: MN-1 motor neuron cells, stronger effect = higher value.
Assay [10] is described as follows: reducers of polyQ inclusions in PC12 cells, cell-based, NGF-treated PC12, GFPQ80 (AID 1614).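 Note: lower means fewer inclusions and 0 means no inclusions at all.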 The settings on record: PC12 NGF-treated GFP-polyQ80 inclusion reduction.
A short description of assay [11]: suppressors of polyglutamine aggregation in yeast, 75Q-TubH (AID 1616). The settings on record: S. cerevisiae 75Q-TubH polyglutamine aggregation suppression; stronger effect = higher value.
Assay [12] is described as follows: liver-stage malaria parasite growth inhibition, primary screen, cell-based, HepG2, luciferase luminescence, HepG2 viability (AID 624349; in the data active = parasite load remaining mostly below about 12%, no sharp cut-off; inactive = mostly above about 10%;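 note: 100% = mean of DMSO negative control wells on the same plate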). The settings on record: P. berghei liver stage in HepG2, luciferase luminescence, concentration not given here; parasite load remaining: stronger effect = lower value; viability: measured here: HepG2 viability without parasites.
In assay [13] the test system is Aerobactin synthetase IucA (Klebsiella pneumoniae hvKP1). Kind of assay: Biochemical IucA enzyme inhibition primary screen of the Spectrum library (AID 1346200).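 Note: 100% = wells without compound and 0% = wells lacking enzyme.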 The settings on record: malachite green pyrophosphate, A620, at 8 µM, stronger effect = lower value.
Assay [14] is described as follows: circadian clock period modulators, cell-based, LOPAC library, luminescence reporter (AID 2774).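 Note: values are relative to mean of DMSO wells on each plate.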 The settings on record: circadian reporter cells, at 7 µM, actives lie on both sides.
The test system of assay [15] is Hepatitis C virus NS3 helicase. As to the kind of experiment: HCV NS3 helicase inhibitors, primary screen, biochemical, fluorescence polarization, LOPAC1280 library (AID 687035; in the data active = inhibition above about 37%). The settings on record: Purified HCV NS3 helicase, Cy5-dT15 ssDNA binding fluorescence polarization; stronger effect = higher value; concentration not given here. For orientation: In fluorescence polarisation assays a small probe gives low polarisation when free and higher when bound to something large.

Assay [16] can be described thus: Cy5 fluorescence quenching or enhancement artefacts, artefact control for HCV NS3 helicase inhibitor project, biochemical, LOPAC1280 (AID 687037). The settings on record: Cy5-DNA-NS3h complex fluorescence interference counterscreen. For orientation: Counterscreens check selectivity or assay interference.
Assay [17] relates to Aerobactin synthetase IucA (Klebsiella pneumoniae). As to the kind of experiment: IucA aerobactin synthetase inhibitors, biochemical, Tocris library, absorbance (AID 1345561).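 Note: 100% = enzyme without compound and 0% = no enzyme.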 The settings on record: purified IucA enzyme assay, absorbance (OD) read-out; stronger effect = lower value;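 tested at 8 µM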.
The test system of assay [18] is Aerobactin synthetase IucA (Klebsiella pneumoniae, hypervirulent). Kind of assay: IucA enzyme inhibition, biochemical, LOPAC library, absorbance readout (AID 1346212).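 Note: 100% = no compound wells and 0% = no enzyme wells.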 The settings on record: IucA enzyme assay, absorbance (OD) readout; stronger effect = lower value;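 tested at 8 µM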.
The nature of assay [19]: sensitizers of A549 cells to miR-34 induction, primary screen, imaging, A549 dox-inducible miR-34, nuclei and caspase counts (AID 1347080;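 active = compounds whose cell count with miR-34 switched on is under 0.7 times the count with it off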). The settings on record: A549 miR-34 inducible, Hoechst nuclei count, 48 h.
The nature of assay [20]: phospholipid biosynthesis inhibitors in animal cells, primary screen, cell-based, LOPAC library, screen 4 (AID 1347384). The settings on record: phospholipid biosynthesis inhibition screen, at 10 µM.
Assay [21] is described as follows: viability rescue of complex I mutant cybrids, primary screen, cell-based, galactose medium, ATP luminescence (AID 1645843;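 active = z-score of at least 1.8 in each of two replicates, scored against plate mean and spread of sample wells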;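 note: positive z means more ATP and so rescue of galactose-driven cybrid death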). The settings on record: complex I mutant cybrid cells, 72 h, stronger effect = higher value.
The nature of assay [22]: hESC survival regulators, cell-based (AID 493140).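 Note: cells exposed to compounds for four days before counting.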 The settings on record: human embryonic stem cell survival screen; stronger effect = higher value.
Assay [23] in a line: survival rescue of mitochondrial mutant cells in low glucose, primary screen, MELAS cybrids, Rieske KO mouse fibroblasts, CellTiter-Glo (AID 1508586;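 active = mean z-score across replicates of 1.96 or higher in either the MELAS or the Rieske mutant cell line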;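 note: z relative to plate mean and SD of compound and empty wells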). A general note: In ATP-based viability assays light output follows the ATP content of the culture.
The target in assay [24] is NAD(+) hydrolase SARM1 (Homo sapiens) (UniProt Q6SZW1). As to the kind of experiment: SARM1 TIR NADase inhibitors, cell lysate, NAD-Glo luminescence (AID 1508614;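 active = compound whose remaining NAD level is above about 45 nM, limit read from the data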;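 note: higher remaining NAD means stronger inhibition of SARM1 NADase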). The settings on record: SAM-TIR HEK293T lysate NADase, at 1 µM, stronger effect = higher value.
Chain of NAD(+) hydrolase SARM1 (Homo sapiens) (Q6SZW1 whole entry, looked up): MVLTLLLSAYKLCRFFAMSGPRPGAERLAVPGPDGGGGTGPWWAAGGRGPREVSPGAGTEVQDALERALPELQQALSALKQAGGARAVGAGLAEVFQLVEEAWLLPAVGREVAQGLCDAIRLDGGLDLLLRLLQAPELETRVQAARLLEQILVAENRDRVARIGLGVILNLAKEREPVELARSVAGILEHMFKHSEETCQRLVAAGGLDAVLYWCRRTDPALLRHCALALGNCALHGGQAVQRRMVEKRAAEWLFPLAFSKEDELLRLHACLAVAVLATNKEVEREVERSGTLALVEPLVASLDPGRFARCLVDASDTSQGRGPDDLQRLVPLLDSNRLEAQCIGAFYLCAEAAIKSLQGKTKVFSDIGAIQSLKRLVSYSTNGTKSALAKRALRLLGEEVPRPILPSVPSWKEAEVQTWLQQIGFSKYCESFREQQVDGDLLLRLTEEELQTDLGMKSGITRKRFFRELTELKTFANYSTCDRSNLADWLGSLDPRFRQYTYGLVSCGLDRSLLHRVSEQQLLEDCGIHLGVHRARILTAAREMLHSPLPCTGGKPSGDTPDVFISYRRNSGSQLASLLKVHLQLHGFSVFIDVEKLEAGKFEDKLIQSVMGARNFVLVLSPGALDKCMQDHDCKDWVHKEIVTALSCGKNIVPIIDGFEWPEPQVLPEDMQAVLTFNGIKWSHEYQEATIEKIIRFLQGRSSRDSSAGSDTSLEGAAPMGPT
Setting [25] is: measured here: epithelial PC-3E GFP cell survival.
Setting [26] is: measured here: mesenchymal TEM4-18 mCherry cell survival.
Where [27] appears, read: measured here: relative caspase fold change +Dox/-Dox.
Where [28] appears, read: measured here: total cells with miR-34 induction, stronger effect = lower value.
The mark [29] stands for this setting: measured here: total cells without miR-34 induction.

“And” between values parts separate entries of the source, which are not always exact repeats. Equal values may be shown once. For some assays here: Measured potencies and affinities stand elsewhere. The source made the active and inactive calls. Unless noted, the rule behind the calls is not given here.

For orientation: inhibition means the relative decrease from the control value, in per cent. The viability is the share of living cells, or the viability signal relative to a control. What is called remaining activity is the share of the control activity or signal that is left under treatment.

Chain of Mitogen-activated protein kinase 7 (Homo sapiens) (Q13164 whole entry, looked up, the tested form may be a part): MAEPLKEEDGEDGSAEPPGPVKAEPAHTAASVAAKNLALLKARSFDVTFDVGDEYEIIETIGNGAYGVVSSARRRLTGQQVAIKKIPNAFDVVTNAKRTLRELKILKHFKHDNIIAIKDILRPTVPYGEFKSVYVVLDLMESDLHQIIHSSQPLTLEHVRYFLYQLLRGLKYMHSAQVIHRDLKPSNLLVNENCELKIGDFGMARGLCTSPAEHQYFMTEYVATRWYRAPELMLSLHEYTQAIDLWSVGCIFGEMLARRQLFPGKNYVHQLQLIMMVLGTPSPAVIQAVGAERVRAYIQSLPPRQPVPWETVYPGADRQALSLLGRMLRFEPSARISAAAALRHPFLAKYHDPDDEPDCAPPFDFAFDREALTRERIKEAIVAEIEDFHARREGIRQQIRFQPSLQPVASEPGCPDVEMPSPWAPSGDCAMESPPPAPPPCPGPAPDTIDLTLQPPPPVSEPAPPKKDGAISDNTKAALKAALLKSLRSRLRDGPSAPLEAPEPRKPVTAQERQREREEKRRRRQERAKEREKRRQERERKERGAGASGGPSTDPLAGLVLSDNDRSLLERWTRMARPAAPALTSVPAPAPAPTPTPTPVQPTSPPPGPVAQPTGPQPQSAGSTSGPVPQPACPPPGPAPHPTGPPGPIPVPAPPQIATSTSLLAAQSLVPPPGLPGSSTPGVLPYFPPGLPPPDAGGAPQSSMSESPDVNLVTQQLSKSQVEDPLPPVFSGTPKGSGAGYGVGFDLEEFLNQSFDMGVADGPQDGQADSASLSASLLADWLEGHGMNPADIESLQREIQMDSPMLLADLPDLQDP
Chain of 6-phosphogluconate dehydrogenase, decarboxylating (Homo sapiens) (P52209 whole entry, looked up): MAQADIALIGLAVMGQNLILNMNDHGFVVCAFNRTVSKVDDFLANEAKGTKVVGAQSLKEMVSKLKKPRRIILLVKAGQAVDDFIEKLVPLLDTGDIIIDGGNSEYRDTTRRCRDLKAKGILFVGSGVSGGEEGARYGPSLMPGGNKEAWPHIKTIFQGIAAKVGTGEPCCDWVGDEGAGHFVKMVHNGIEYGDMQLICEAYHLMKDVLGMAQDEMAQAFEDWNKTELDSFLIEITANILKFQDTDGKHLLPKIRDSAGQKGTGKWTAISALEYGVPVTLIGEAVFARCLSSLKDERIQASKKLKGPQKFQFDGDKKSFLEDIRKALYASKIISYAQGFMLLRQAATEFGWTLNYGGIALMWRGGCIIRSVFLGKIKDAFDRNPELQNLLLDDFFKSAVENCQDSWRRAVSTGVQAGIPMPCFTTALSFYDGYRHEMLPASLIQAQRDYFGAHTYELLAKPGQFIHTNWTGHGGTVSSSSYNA

With `C=CCc1cc(OC)c2c(c1OC)OCO2`, the inhibition in [1] is -12.9% (inactive). In assay [2], the red/green cell ratio (normalised) was 1.18 (inactive). Further, the normalised cell number is 0.73 in assay [2] (setting [25]) and 0.87 in assay [2] (setting [26]). Besides, the luciferase signal in [3] is 32 AU (inactive).

As to `CC(C)(O)[C@@H]1[C@H]2OC(=O)[C@@H]1[C@]1(O)C[C@H]3O[C@]34C(=O)O[C@H]2[C@]14C`, the inhibition in assay [4] was -16.4%; in assay [1], 6.64% (inactive). The compound also came in with a score in assay [5] of 1.49. In [6], this compound returned a rescue above control of 8.41. Besides, the cytochrome c release ratio in [7] came to 0.87. The compound also returned an inhibition of aggregation in [8] of 51%. Also, in assay [9], the glutamate uptake change was 14.8%. The compound further came in with an inclusion score in [10] of 2. Moreover, the aggregation suppression score in [11] was 1.53. Besides, in assay [12], the parasite load remaining was 79% (inactive). The compound also showed a viability in assay [12] of 91.4%. Moreover, the red/green cell ratio (normalised) in assay [2] is 0.89 (inactive). Besides, the normalised cell number turned out to be 1.1 in assay [2] (setting [25]) and 0.99 in assay [2] (setting [26]). Also, the activity remaining in [13] is 107% (inactive). In addition, the luciferase signal in assay [3] is 84 AU (inactive).

Take `N#C/C(=C\c1cccc(O)c1)C(=O)O`: the inhibition in [4] is 16.4%; in assay [1] it was 11.3% (inactive). In assay [5], this compound returned a score of 1.48. In assay [6], this compound had a rescue above control of -1.13. In addition, the cytochrome c release ratio in [7] turned out to be 2.28. Besides, the inhibition of aggregation in assay [8] stood at 58.6%. The glutamate uptake change in assay [9] was -1.74%. This compound registered an inclusion score in assay [10] of 2. Also, the aggregation suppression score in assay [11] is 1.54. Further, in assay [2], the red/green cell ratio (normalised) is 0.88 (inactive). Also, the normalised cell number was determined as 1.09 in assay [2] (setting [25]) and 0.96 in assay [2] (setting [26]). The activity remaining in assay [13] is 104% (inactive). Moreover, the luciferase signal in assay [3] is 128 AU (inactive).

For the compound `O=[N+]([O-])c1cc(O)c(O)c([N+](=O)[O-])c1`, the figures for the inhibition in assay [4], in assay [15] and in assay [1] were -6.91%, 1% (inactive) and -7.64% (inactive), respectively. Also, the score in [5] came to 1.27. The same compound displayed a rescue above control in [6] of -7.14. In addition, in assay [7], the cytochrome c release ratio is 0.96. In addition, the inhibition of aggregation in assay [8] came out at 80.3%. In addition, the glutamate uptake change in assay [9] is -10%. In assay [10], this compound returned an inclusion score of 2. In assay [11], this compound had an aggregation suppression score of 1.02. In [14], the period change is 0.035 h (inactive). In addition, the fluorescence ratio (interference) in assay [16] was 1 (inactive). Further, the remaining activity was 95.2% (inactive) in assay [17] and 97% (inactive) in [18]. Further, the activity remaining in assay [13] is 110% (inactive). Moreover, the fold change in assay [19] (stronger effect = lower value) was 1.02 (inactive) and 0.929 (inactive); in assay [19] (setting [27]), 1.32 and 0.849. Further, the cell count was 9880 and 8690 in assay [19] (setting [28]); 9680 and 9350 in assay [19] (setting [29]). In assay [20], the outcome was inactive. The z-score in [21] was 0.815 (inactive) and 1.17 (inactive).

Take `CCC(=O)O[C@H]1CC[C@H]2[C@@H]3CCC4=CC(=O)CC[C@]4(C)[C@H]3CC[C@]12C`: the survival in assay [22] is 13.8 (inactive). Further, the parasite load remaining in assay [12] was 71.3% (inactive) and 54% (inactive). In addition, the viability in assay [12] was 94.2% and 78.8%. Besides, the inhibition in assay [1] was 16.6% (inactive). The fold change was 0.875 (inactive) in [19] (stronger effect = lower value) and 1.34 in assay [19] (setting [27]). The figures for the cell count in assay [19] (setting [28]) and in [19] (setting [29]) were 8190 and 9360, respectively. The z-score was -0.581 (inactive) in assay [23] (MELAS cybrid survival, CellTiter-Glo 48 h, stronger effect = higher value) and -0.301 in assay [23] (Rieske KO mouse fibroblast survival, CellTiter-Glo 72 h). For the same compound, the remaining NAD in assay [24] was 10 nM (inactive). For the same compound, in [3], the luciferase signal is 32 AU (inactive).
